# Only some compounds are listed: those with a hit (about 7.3% of all), similar ones and a draw of the others.
# FLuc modulator: firefly luciferase modulation, counter-screen for miR-21 project. P08659. purified FLuc, Km substrates, luminescence inhibition. Potency, µM (titrated, usually from 57.5 µM), inactives show top-dose activity change, negative = inhibition, most hits filed as inhibitors. hit rate 6.9% among 360,000. AID 588342;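 further: plate controls were vehicle for no effect and reference inhibitor for full effect; nearly all actives have a fitted effect of over 55% in size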
# Target sequence (P08659 whole entry, looked up): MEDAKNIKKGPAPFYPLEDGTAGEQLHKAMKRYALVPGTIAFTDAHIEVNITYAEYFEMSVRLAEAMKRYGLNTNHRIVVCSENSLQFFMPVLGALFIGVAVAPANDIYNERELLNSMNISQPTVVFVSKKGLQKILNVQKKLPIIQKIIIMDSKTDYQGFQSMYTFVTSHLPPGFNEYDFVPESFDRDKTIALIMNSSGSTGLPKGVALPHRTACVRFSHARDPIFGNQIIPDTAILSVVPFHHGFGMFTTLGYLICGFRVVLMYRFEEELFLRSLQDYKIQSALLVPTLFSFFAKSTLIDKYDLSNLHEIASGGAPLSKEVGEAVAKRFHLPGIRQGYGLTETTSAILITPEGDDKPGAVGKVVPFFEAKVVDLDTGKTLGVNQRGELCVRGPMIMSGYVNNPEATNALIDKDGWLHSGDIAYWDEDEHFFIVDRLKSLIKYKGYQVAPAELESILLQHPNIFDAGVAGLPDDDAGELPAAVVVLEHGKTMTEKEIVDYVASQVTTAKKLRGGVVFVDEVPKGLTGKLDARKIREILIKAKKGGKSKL
#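 Biochemical qHTS of compounds, final roughly 60 µM downward over six points, against 10 nM purified firefly luciferase using Km concentrations of substrates (10 uM D-luciferin, 10 uM ATP) in Tris acetate pH 7.5 buffer; luminescence output.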
# NPC1 prom act: activates the NPC1 promoter | Potency, µM (doses to about 9.22 µM), for inactives: top-dose activation, most hits filed as activators | Huh7 NPC1 promoter luciferase reporter, 24 h | AID 485313 | hit rate 2.4% among 320,000; further: % of control where 0% means no effect; nearly all actives have a fitted effect of over 60% in size
#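 Huh7 reporter cells (NPC1 promoter driving luciferase) are dosed with compound for 24 h at 37 °C, 5% CO2; luciferase detection reagent is then added and luminescence measured after 10 min at ambient temperature.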
# Luc counter: Kinase-Glo luciferase inhibition (counter-screen); Q27757; Kinase-Glo luciferase, ATP luminescence, 8 min; hit rate 0.28% among 200,000; Potency, µM (top dose mostly 38.3 µM), without a hit: at the highest dose activity change, negative = inhibition, usual class: inhibitors; further: on the % scale 0 is the no-effect control and ±100 the full control effect; nearly all actives have a fitted effect of over 60% in size
#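 Luminescence was the read-out, taken after 8-minute incubation at ambient temperature. Luciferase turned over luciferin with 10 uM ATP in imidazole pH 7.2 buffer containing KCl, MgCl2, Tween 20 and BSA.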
# Rab9 promoter act: activates the Rab9 promoter. Huh7 Rab9 promoter-luciferase reporter, luminescence, 24 h. Potency, µM (top dose mostly 9.22 µM), without a hit: top-dose activation, negative = inhibition, actives largely listed as activators. hit rate 2.8% among 320,000; further: % of control where 0% means no effect; nearly all actives have a fitted effect of over 60% in size
#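 Luciferase signal after 10 min detection reagent at ambient indicates Rab9 promoter upregulation; stably transfected Huh7 cells were treated 24 h with compound in DMSO at 37 °C, 5% CO2.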
# ELG1 genotoxic: induces genotoxicity in HEK293T cells with luciferase-tagged ELG1; Potency, µM (series often up to 46 µM), for the others: at the highest dose activity change, positive = activation, usual class: activators; HEK293T ELG1-luciferase reporter, luminescence, 16 h; AID 504466; hit rate 1.3% among 330,000; further: % of control where 0% means no effect; nearly all actives have a fitted effect of over 60% in size
#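 Luminescence read-out: rising ELG1-luciferase signal, reflecting elevated ELG1 protein under genetic stress, flags genotoxic compounds. Cells were treated for 16 hr at 37 °C before ONE-Glo detection.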
# SMN2 splice up: SMN2 splice variant enhancement | HEK293 SMN2-luciferase splicing reporter, luminescence, 30-36 h | Potency, µM (highest dose often 46.1 µM), for the others: top-dose activity change, positive = activation, most hits filed as activators | hit rate 2.8% among 210,000 | AID 1458; further: % of control where 0% means no effect; nearly all actives have a fitted effect of over 55% in size
#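 HEK293 cells carry an SMN2 minigene-luciferase reporter in which exon 7 inclusion puts luciferase in frame. Cells were seeded at 2000 cells/well, attached for 10-12 hours, then exposed to compounds for 30-36 hours at 37C before ONE-Glo luminescence.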
# Active calls of the source: *; ? = inconclusive; . = no result shown; [ ] = dose if it differs, or a comment. The call rests on the fitted dose curve; in most records, active means well fitted curve in the direction sought with a large enough effect; inconclusive means small, poorly fitted or top-dose-only effect, or another doubt; inactive means no such curve, though single readings can be large; an effect the other way counts as inactive or inconclusive. Potency means the concentration at half of the fitted maximal effect.
SMILES,FLuc modulator,NPC1 prom act,Luc counter,Rab9 promoter act,ELG1 genotoxic,SMN2 splice up
CC(C)C(=O)N1CCN(c2nc3ccc(Cl)cc3s2)CC1,?,2.5µM*,.,?,?,.
CC(C)Cn1c(=O)c2sccc2n2c(CCCC(=O)Nc3ccc(Cl)cc3)nnc12,-6%,.,.,.,.,.
CCOC(=O)Cc1c(C)nc2cc(-c3ccc(C(C)(C)C)cc3)[nH]n2c1=O,11µM*,1%,0%,10%,?,-5%
C=C(C)C1CC=C(C)C(OC(C)=O)C1 (stereo not drawn),.,.,.,.,.,-2%
Cc1ccc(N=Cc2ccc(N(C)C)cc2)cc1,?,1%,-2%,-2%,0%,-7%
O=C(Nc1cccnc1)c1cc(-c2ccccc2)on1,4.8µM*,1%,-9%,-8%,2%,0%
CC(=O)Nc1cccc(NC(=O)c2cccc(-c3ccc(O)cc3)c2)c1,9.5µM*,6%,.,10%,0%,.
Cc1ccc(CSc2nnc(SCC(=O)N/N=C/C=C/c3ccccc3[N+](=O)[O-])s2)cc1,1.3µM*,-4%,-4%,-5%,16%,-45%
Cc1ccc(C(=O)Nc2cccc(C(=O)N3CCOCC3)c2)cc1,9.5µM*,4µM*,-3%,2µM*,?,?
Cc1cc(C)cc(NC(=O)c2cn3c4c(ccc(Cl)c4c2=O)OC(C)C3)c1 (stereo not drawn),7%,.,.,.,.,.
Cc1cc(C(=O)CSc2nc3ccccc3o2)c(C)n1CC1CCCO1 (stereo not drawn),1.3µM*,0.71µM*,-2%,0.79µM*,2%,-89%
CCN(CC)c1ccc(/C=C2/SC(=O)N(C(C)C)C2=O)o1,21µM*,26%,-1%,24%,-13%,21%
Cc1ccc(C(CC(=O)NCC2(c3ccccc3)CCCC2)c2ccccc2)c(O)c1 (stereo not drawn),-2%,.,.,.,.,-31%
CCOC(=O)c1ccc2c(c1)n(CC)c(C)[n+]2CC,-3%,0%,-4%,-1%,-2%,-6%
Cc1ccc(C)n1-c1c(C(=O)NCCCN2CCN(c3ccc(F)cc3)CC2)sc2ncccc12,1%,.,.,.,.,.
CC(OC(=O)c1ccc(Br)o1)C(=O)Nc1ccc2c(c1)OCCO2 (stereo not drawn),.,1%,.,1%,2%,.
Cc1cc(C)c(NC(=O)C2CCN(c3nnc(C)c4c(C)n(-c5ccccc5)nc34)CC2)c(C)c1,-6%,.,.,.,.,.
Cc1ccc(C(=O)Nc2cccc(C(=O)O)c2)cc1S(=O)(=O)N1CCOCC1,1.1µM*,1.3µM*,17%,2.2µM*,12%,13µM*
O=C(O)[C@@H]1[C@@H](C(=O)Nc2ncccn2)[C@@H]2C=C[C@@H]1O2,.,.,-4%[7.66 µM],.,.,-13%[9.22 µM]
Cc1ccc2oc(=O)n(CCNC(=O)Nc3ccc(C)c(F)c3)c2c1,2%,.,.,.,.,-21%
CCc1cccc(NC(=O)c2sc3nc4n(c(=O)c3c2C)CCC4)c1,17µM*,2µM*,.,2.8µM*,?,.
CC1CCc2sc(NC(=S)NC(=O)c3ccccc3)c(C#N)c2C1 (stereo not drawn),12µM*,?,0%,?,10%,?
O=C(Nc1nc(=S)ss1)c1ccc(Cl)cc1Cl,15µM*,?,-3%,?,1%,?
Cc1ccc(C2C=C(c3ccc(Cl)cc3)Nc3nc(NC(=O)c4ccco4)nn32)cc1 (stereo not drawn),?,.,.,.,.,1%
Cc1cc2nc(-c3cccc(NC(=O)COc4ccc(Cl)c(C)c4)c3)oc2cc1C,1.9µM*,.,.,.,.,.
SMILES,FLuc modulator,NPC1 prom act,Luc counter,Rab9 promoter act,ELG1 genotoxic,SMN2 splice up
Cn1c(C(=O)N2CCc3ccccc3C2)cc2oc3ccccc3c21,11µM*,27%,1%,?,?,22µM*
CCc1ccc(Cn2nnc(C(=O)Nc3cccc(C)c3)c2N)cc1,5%,1%,3%,-7%,9%,1%
COc1ccc(/C=C2\C(=O)OCc3cc(OC)c(OC)cc32)cc1OC,13µM*,3%,3%,-12%,18%,12%
O=C(Cn1c(-c2cccs2)cc2cc(F)ccc21)NCCc1ccc(Cl)cc1,0%,.,.,.,.,-4%
CCOC(=O)c1c(C)[nH]c(C(=O)CSc2nc3ccccc3o2)c1C,9%,-5%,-3%,-2%,5%,0.32µM*
COC(=O)c1ccc(C2C=C(c3ccc(Cl)cc3)Nc3nc4ccccc4n32)cc1 (stereo not drawn),6.7µM*,.,.,.,.,.
O=C(NN=C1CCN(Cc2ccccc2)CC1)c1cc2ccccc2cc1O,?,-1%,2%,5%,1%,13%
COC(=O)c1c(NC(=O)c2ccoc2C)sc2c1CCC2,1%,-2%,-4%,2%,11%,-2%
O=S(=O)(c1ccccc1)c1nnn2c1nc(NC1CCCCCC1)c1sccc12,0%,.,.,.,.,.
O=C(O)/C=C/C(=O)c1ccc2c(c1)CCc1ccccc1-2,24µM*,26%,.,?,-11%,.
O=C(Nc1cccc(S(=O)(=O)N2CCCCC2)c1)c1ccc(OCC2CCCO2)cc1 (stereo not drawn),15µM*,-5%,13%,4%,-18%,-67%
CC(C)C(NC(=O)c1ccco1)C(=O)OCC(=O)c1ccccc1 (stereo not drawn),17µM*,0%,.,6%,2%,.
COc1ccc2c(c1OC)C(=O)OC2Nc1nc(-c2cc3cc(Br)ccc3oc2=O)cs1 (stereo not drawn),21µM*,2µM*,.,1.4µM*,?,.
Cc1cccc(Nc2nc(-c3ccc4c(c3)OCCO4)cs2)c1,2.7µM*,2µM*,-4%,0.89µM*,2.3µM*,11µM*
COc1cc(N)ccc1NC(=O)c1cc2ccccc2o1,11µM*,4µM*,.,3.2µM*,?,.
Cc1ccc(C(=O)Nc2ccc3c(c2)OCO3)cc1Cl,2.4µM*,0.89µM*,.,2.5µM*,4.6µM*,.
Cc1cccc(-c2noc(-c3c(C)noc3C)n2)c1,?,1.6µM*,.,3.2µM*,4%,.
CCOc1ccc(C(=O)NCCc2csc(-c3ccc(C(F)(F)F)cc3)n2)cc1OCC,0%,.,.,.,.,.
Cc1ccc2nc(SC(C)C(=O)N3CCCC3)[nH]c2c1 (stereo not drawn),?,15%,0%,?,?,11µM*
COc1ccccc1OCC(=O)N/N=C1\CCc2ccccc21,21µM*,26%,-3%,2.8µM*,8.2µM*,.
COc1ccc2c(c1)CC(C(=O)NCCc1ccc(S(N)(=O)=O)cc1)CO2 (stereo not drawn),5%,.,.,.,.,.
O=C(NCCCN1CCN(c2ccccc2F)CC1)c1sc2ncccc2c1-n1cccc1,1%,.,.,.,.,.
COc1ccc(NC(=O)CSC2=Nc3ccccc3C3=NC(CC(=O)NCc4ccc(F)cc4)C(=O)N23)cc1 (stereo not drawn),-9%,.,.,.,.,.
O=C(O)c1ccc(Cl)c(S(=O)(=O)Nc2ccccc2N2CCOCC2)c1,-5%,-4%,9%,-3%,-1%,-4%
Fc1ccc(-c2csc(NC3=NCCC3)n2)cc1,?,8%,0%,12%,?,16%

# Bioassay records: PubChem BioAssay, National Center for Advancing Translational Sciences (NCATS)
